Measured values as given in PubChem BioAssay.
Activity calls are given as the source filed them.

assay: A549 lung cancer cell viability effects, profiling panel, resazurin fluorescence, 24 h, PK04 Diversity Set (AID 1171); settings: higher = more signal, called active from +8 up or from −8 down; also: test concentration not given here

| Compound | z-score |
| --- | --- |
| O=C1NC(=O)C2C1C=CC(C(O)c1cc(C(F)(F)F)cc(C(F)(F)F)c1)N2Nc1ccccn1 (stereo not given) | -0.568 (inactive) |
| C=C(/C(=C/C[C@H](OC(C)=O)c1ccccc1OCCO)c1cnc2ccccc2c1)C(C)C | -0.0361 (inactive) |
| COC(=O)[C@H](Cc1ccccc1)N1CC2=C[C@@H](C3CC3)n3c(=O)n(C)c(=O)n3[C@H]2[C@@H]1[C@@H](O)Cc1ccccc1 | 0.138 (inactive) |
| CC(=O)n1cc(C(O)C2C=CC3C(=O)N(c4ccccc4)C(=O)C3N2Nc2ccc([N+](=O)[O-])cc2)c2ccccc21 (stereo not given) | -0.375 (inactive) |
| CN1C=C(C(=O)OCCS(C)(=O)=O)C(C(=O)OCCS(C)(=O)=O)=CC(c2ccc(CO)cc2)=CC1C1CC1 (stereo not given) | -0.267 (inactive) |
| COC(=O)[C@]1(CCC(=O)OC(C)(C)C)N=C(c2ccc(OCCCO)cc2)O[C@@H]1c1ccccc1CN=[N+]=[N-] | -2.22 (inactive) |
| C=CCNC(=O)[C@@H]1[C@H]2C(=O)O[C@H](c3ccccc3)[C@H](c3ccccc3)N2[C@H](c2ccc(OCCO)cc2)[C@@]12C(=O)Nc1ccc(C#CCC(C(=O)OC)C(=O)OC)cc12 | 1.39 (inactive) |
| COC(=O)C(CC#Cc1ccc2c(c1)[C@]1(C(=O)N2)[C@H](c2ccc(OCCO)cc2)N2[C@H](c3ccccc3)[C@H](c3ccccc3)OC(=O)[C@H]2[C@@H]1C(=O)N1CCc2cc(OC)c(OC)cc2C1)C(=O)OC | 0.161 (inactive) |
| NC(=O)N1C(=O)C2C(C1=O)C1C=C(c3ccc(CO)cc3)C2C(c2cccs2)N1Cc1cccc(OC(F)(F)F)c1 (stereo not given) | -0.69 (inactive) |
| C=CCC(OC(C)=O)[C@@H]1[C@@H](N(Cc2ccc(-c3ccccc3)cc2)C(=O)c2cccc3ccccc23)c2cc(OCCCO)ccc2N1C(=O)c1ccc(-c2ccccc2)cc1 (stereo not given in full) | 0.126 (inactive) |
| COc1cc(NN2C(C(O)c3ccco3)C=CC3C(=O)N(c4ccccc4)C(=O)C32)cc(OC)c1OC (stereo not given) | -1.54 (inactive) |
| CC(C)[Si]1(C(C)C)O[C@@H](c2ccccc2)c2cc(-c3ccc(-c4ccc(Cl)c(Cl)c4)o3)nc(-c3ccccc3)c21 | 0.613 (inactive) |
| CCOC(=O)C[C@H]1[C@H](OC(=O)c2ccc(C(=O)c3ccccc3)cc2)[C@@H](NC(=O)c2ccc3ccccc3n2)c2cc(OCCCO)ccc2N1C(=O)c1ccccc1 | 0.154 (inactive) |
| CC(C)C(O)C1C=CC2C(=O)NC(=O)C2N1Nc1ccc(Cl)cc1Cl (stereo not given) | -0.883 (inactive) |
| COc1ccc(C#Cc2ccc3c(c2)[C@]2(C(=O)N3)[C@H](C(=O)Nc3nc4ccccc4s3)[C@H]3C(=O)O[C@H](c4ccccc4)[C@H](c4ccccc4)N3[C@@H]2c2ccc(O)cc2)cc1 | 0.279 (inactive) |
| COC(=O)[C@@]1(Cc2ccccc2)N=C(c2ccc(OCCCO)cc2)O[C@H]1c1ccccc1 | -2.02 (inactive) |
| [N-]=[N+]=Nc1ccccc1[C@H]1OC(c2ccc(OCCCO)cc2)=N[C@@]1(CCS(=O)(=O)c1ccccc1)C(N)=O | 0.985 (inactive) |
| O=C1C[C@@](C(=O)NC2CC2)(c2ccc([N+](=O)[O-])cc2)[C@@H](c2ccc(CO)cc2I)N1C1CCCCC1 | 0.0067 (inactive) |

| Compound | z-score |
| --- | --- |
| COc1cc2c(cc1OC)CN(C(=O)[C@H]1[C@@H]3C(=O)O[C@@H](c4ccccc4)[C@@H](c4ccccc4)N3[C@@H](c3ccc(O)cc3)[C@]13C(=O)Nc1ccccc13)CC2 | -0.0574 (inactive) |
| O=C1O[C@H](c2ccccc2)[C@H](c2ccccc2)N2[C@H]1[C@@H](C(=O)N1CCCCCCC1)[C@]1(C(=O)Nc3ccc(C#CC4=CCCCC4)cc31)[C@H]2c1ccc(OCCO)cc1 | -0.0973 (inactive) |
| COC(=O)[C@@]1(CCC(=O)OC(C)(C)C)N=C(c2ccc(OCCCO)cc2)O[C@H]1c1ccccc1N=[N+]=[N-] | -2.08 (inactive) |
| O=C1C2C=CC(C(O)c3cc(C(F)(F)F)cc(C(F)(F)F)c3)N(n3cnnc3)C2C(=O)N1Cc1ccccc1 (stereo not given) | -0.226 (inactive) |
| CCCCCN1CC=CC23O[C@@H]4C=CCCOC(=O)C4[C@H]2C(=O)N(CCCCCO)[C@@H]3C1=O (stereo not given in full) | 0.26 (inactive) |
| COc1ccc([Si](C)(C)[C@@H]2[C@@H](CCO)O[C@]3(C(=O)N(Cc4ccc(N(C=O)c5ccccc5)cc4)c4ccccc43)[C@H]2C)cc1 | -2.71 (inactive) |
| C=CCOC(=O)[C@H]1[C@@H]2C(=O)O[C@@H](c3ccccc3)[C@@H](c3ccccc3)N2[C@@H](c2ccc(OCCOC(=O)[C@H]3C[C@H]4C(=O)N[C@@H](CCCCNC(C)=O)C(=O)N4[C@H]3c3cccc(OCCO)c3)cc2)[C@]12C(=O)Nc1ccccc12 | 0.319 (inactive) |
| [N-]=[N+]=NCc1ccccc1C[C@]1(C(N)=O)COC(c2ccc(OCCCO)cc2)=N1 | -1.1 (inactive) |
| C=C(CC1([C@@H](NP(=O)(c2ccccc2)c2ccccc2)[C@H]2C[C@@H]2CCCC)CC1)c1ccccc1 | 4.95 (inactive) |
| CC[C@@H]1C=C(C(=O)O)[C@H](c2ccc(Br)cc2)N1S(=O)(=O)c1ccc(C)cc1 | -0.472 (inactive) |
| C=C(CCCC)/C(=C/C[C@H](OC(C)=O)c1ccccc1OCCO)c1cc(C(=O)OC)ccc1OC | 0.423 (inactive) |
| COC(=O)[C@@]1(Cc2ccc(OC)cc2)[C@H]2c3cc(C(=O)N(C)C)n(C)c3C[C@H]2CN1C(=O)c1ccccc1 | -0.482 (inactive) |
| CN(C)CCCCCCNC(=O)[C@H]1C[C@H]2C(=O)N[C@@H](CCCCN)C(=O)N2[C@H]1c1cccc(OCCO)c1 | -0.0439 (inactive) |
| NC(=O)NCC#Cc1ccc2c(c1)[C@]1(C(=O)N2)[C@H](c2ccccc2OCCO)N2[C@H](c3ccccc3)[C@H](c3ccccc3)OC(=O)[C@H]2[C@@H]1C(=O)Nc1nc2ccccc2s1 | 0.659 (inactive) |
| CC1CC/C=C\[C@H]2OC34C=CCN(C(C)(C)C)C(=O)[C@H]3N(CCO)C(=O)[C@@H]4C2C(=O)O1 (stereo not given in full) | 0.283 (inactive) |
| C=C(COC)/C(=C/C[C@H](OC(C)=O)c1ccc(CO)o1)c1cc(C(=O)OC)ccc1OC | -0.369 (inactive) |
| CNS(=O)(=O)c1ccc(C)cc1 | -0.126 (inactive) |
